Test results from the supplement of paper PMC12669032.

Assays:
Assay in all cases: growth AUC relative to DMSO control (median of replicates) (fraction); higher = more growth (less inhibition), active = hit call of the paper
Conditions in all cases: 20 µM; 24 h;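 active = AUC reduced over 20% with Padj below 0.05 in at least 2 of 3 replicates; inactive = otherwise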
Akkermansia muciniphila = system: Akkermansia muciniphila
Outline: (§1)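 Gut bacterial monocultures were grown anaerobically at 37 °C in mGAM, starting at OD600 0.05, with 20 µM compound (1% DMSO) in round-bottom 96-well plates under pierced gas-permeable seals. OD600 was read hourly for 24 h. Area under the growth curve (minimum OD set to 0) was normalised to the plate median of DMSO controls, or to row and column medians on the industrial chemical plate. The value is the median of three biological replicates grown on separate days.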

Bacteroides caccae = system: Bacteroides caccae
Outline: as §1

Bacteroides clarus = system: Bacteroides clarus
Outline: as §1

Bacteroides dorei = system: Bacteroides dorei
Outline: as §1

Bacteroides stercoris = system: Bacteroides stercoris
Outline: as §1

[1] = system: Bacteroides thetaiotaomicron
Outline: as §1

Bacteroides uniformis = system: Bacteroides uniformis
Outline: as §1

[2] = system: Bifidobacterium longum subsp. longum
Outline: as §1

Clostridium difficile = system: Clostridium difficile
Outline: as §1

Collinsella aerofaciens = system: Collinsella aerofaciens
Outline: as §1

Measured: growth AUC

CCOc1nc(F)cc2nc(S(=O)(=O)Nc3c(Cl)cccc3C(=O)OC)nn12
inactive: Akkermansia muciniphila 0.983 | Bacteroides caccae 0.999 | Bacteroides clarus 0.984 | Bacteroides dorei 0.988 | Bacteroides stercoris 0.978 | [1] 0.999 | Bacteroides uniformis 0.987 | [2] 0.982 | Clostridium difficile 0.98 | Collinsella aerofaciens 1.02

CCc1cccc(C)c1N(C(=O)C(=O)O)C(C)COC (stereo not given)
inactive: Akkermansia muciniphila 0.949 | Bacteroides caccae 1.03 | Bacteroides clarus 0.97 | Bacteroides dorei 1.02 | Bacteroides stercoris 1.1 | [1] 1.03 | Bacteroides uniformis 1.03 | [2] 1.03 | Clostridium difficile 1.03 | Collinsella aerofaciens 1.04

CCCOc1nc2ccc(I)cc2c(=O)n1CCC
inactive: Akkermansia muciniphila 0.956 | Bacteroides caccae 0.995 | Bacteroides clarus 0.896 | Bacteroides dorei 1.01 | Bacteroides stercoris 0.905 | [1] 0.936 | Bacteroides uniformis 0.95 | [2] 0.937 | Clostridium difficile 0.964 | Collinsella aerofaciens 0.952

COC(=O)c1ccc(I)cc1S(=O)(=O)[N-]C(=O)Nc1nc(C)nc(OC)n1.[Na+]
inactive: Akkermansia muciniphila 1.25 | Bacteroides caccae 0.901 | Bacteroides clarus 0.992 | Bacteroides dorei 0.933 | Bacteroides stercoris 1.01 | [1] 1.06 | Bacteroides uniformis 0.941 | [2] 1.01 | Clostridium difficile 0.991 | Collinsella aerofaciens 0.977

c1ccc2c(c1)Cc1ccccc1-2
inactive: Akkermansia muciniphila 1.04 | Bacteroides caccae 1.02 | Bacteroides clarus 1 | Bacteroides dorei 1.03 | Bacteroides stercoris 1.04 | [1] 1 | Bacteroides uniformis 1 | [2] 0.925 | Clostridium difficile 1.01 | Collinsella aerofaciens 1.01

CCNc1nc(NC(C)(C)C)[nH]c(=O)n1
inactive: Akkermansia muciniphila 1 | Bacteroides caccae 0.937 | Bacteroides clarus 0.98 | Bacteroides dorei 1.01 | Bacteroides stercoris 1.17 | [1] 0.969 | Bacteroides uniformis 0.983 | [2] 1.03 | Clostridium difficile 0.951 | Collinsella aerofaciens 0.95

Clc1ccc(Sc2cc(Cl)c(Cl)cc2Cl)cc1
inactive: Akkermansia muciniphila 1.05 | Bacteroides caccae 0.943 | Bacteroides clarus 0.993 | Bacteroides dorei 1.04 | Bacteroides stercoris 0.985 | [1] 0.98 | Bacteroides uniformis 0.984 | [2] 0.986 | Clostridium difficile 1 | Collinsella aerofaciens 0.936

CSC(=O)c1cccc2nnsc12
inactive: Akkermansia muciniphila 0.851 | Bacteroides caccae 1.04 | Bacteroides clarus 0.997 | Bacteroides dorei 0.978 | Bacteroides stercoris 1.07 | [1] 0.961 | Bacteroides uniformis 1 | [2] 1.04 | Clostridium difficile 1 | Collinsella aerofaciens 1.01

Cc1[nH]oc(=O)c1N=Nc1ccccc1Cl
inactive: Akkermansia muciniphila 0.935 | Bacteroides caccae 0.996 | Bacteroides clarus 0.95 | Bacteroides dorei 0.951 | Bacteroides stercoris 0.828 | [1] 1.01 | Bacteroides uniformis 1.02 | [2] 1.04 | Clostridium difficile 0.964 | Collinsella aerofaciens 0.961

CC(C)(C)[C@@H](O)[C@@H](Cc1ccc(Cl)cc1)n1cncn1 (mixture of isomers)
inactive: Akkermansia muciniphila 1.1 | Bacteroides caccae 0.942 | Bacteroides clarus 0.98 | Bacteroides dorei 0.909 | Bacteroides stercoris 0.933 | [1] 0.993 | Bacteroides uniformis 0.966 | [2] 1.09 | Clostridium difficile 0.938 | Collinsella aerofaciens 0.967

Cc1cccc(C)c1N(CC(=O)O)C(=O)CS(=O)(=O)[O-].[Na+]
inactive: Akkermansia muciniphila 0.891 | Bacteroides caccae 1.01 | Bacteroides clarus 0.939 | Bacteroides dorei 0.998 | Bacteroides stercoris 0.888 | [1] 1.01 | Bacteroides uniformis 1 | [2] 0.938 | Clostridium difficile 1.05 | Collinsella aerofaciens 0.973

O=C(O)Cc1cccc2ccccc12
inactive: Akkermansia muciniphila 0.984 | Bacteroides caccae 0.985 | Bacteroides clarus 0.969 | Bacteroides dorei 0.971 | Bacteroides stercoris 0.963 | [1] 1 | Bacteroides uniformis 1.04 | [2] 1.03 | Clostridium difficile 0.994 | Collinsella aerofaciens 0.968

CCCCC(CC)CN1C(=O)C2C(C1=O)[C@H]1C=C[C@@H]2C1 (mixture of isomers)
inactive: Akkermansia muciniphila 1.11 | Bacteroides caccae 1 | Bacteroides clarus 1.03 | Bacteroides dorei 0.974 | Bacteroides stercoris 1.06 | [1] 0.985 | Bacteroides uniformis 0.972 | [2] 1.05 | Clostridium difficile 1.03 | Collinsella aerofaciens 1.12

CCSc1nc(NC(C)C)nc(NC(C)C)n1
inactive: Akkermansia muciniphila 0.919 | Bacteroides caccae 1.01 | Bacteroides clarus 0.923 | Bacteroides dorei 0.983 | Bacteroides stercoris 0.88 | [1] 0.863 | Bacteroides uniformis 0.948 | [2] 0.984 | Clostridium difficile 1.03 | Collinsella aerofaciens 0.995

O=C1NCCN1
inactive: Akkermansia muciniphila 1.15 | Bacteroides caccae 1.02 | Bacteroides clarus 1.02 | Bacteroides dorei 1.06 | Bacteroides stercoris 1.18 | [1] 1.02 | Bacteroides uniformis 0.978 | [2] 1.04 | Clostridium difficile 0.993 | Collinsella aerofaciens 1.02

CNC(=O)Sc1ccc(OS(C)(=O)=O)cc1
inactive: Akkermansia muciniphila 0.955 | Bacteroides caccae 1.02 | Bacteroides clarus 0.858 | Bacteroides dorei 0.925 | Bacteroides stercoris 0.77 | [1] 0.848 | Bacteroides uniformis 0.953 | [2] 0.847 | Clostridium difficile 0.96 | Collinsella aerofaciens 1.01

O=C(O)CNC(=O)c1cnccc1C(F)(F)F
inactive: Akkermansia muciniphila 1.02 | Bacteroides caccae 1 | Bacteroides clarus 1.02 | Bacteroides dorei 0.976 | Bacteroides stercoris 1.07 | [1] 0.99 | Bacteroides uniformis 1.02 | [2] 1.06 | Clostridium difficile 0.924 | Collinsella aerofaciens 0.989

O=C(O)Cc1c[nH]c2ccccc12
inactive: Akkermansia muciniphila 0.904 | Bacteroides caccae 0.973 | Bacteroides clarus 0.976 | Bacteroides dorei 1.03 | Bacteroides stercoris 1.02 | [1] 0.98 | Bacteroides uniformis 1.01 | [2] 1.01 | Clostridium difficile 1 | Collinsella aerofaciens 0.984

CC(C)N(C(=O)C(=O)O)c1ccccc1
inactive: Akkermansia muciniphila 1.01 | Bacteroides caccae 1.01 | Bacteroides clarus 1.05 | Bacteroides dorei 1.03 | Bacteroides stercoris 1.13 | [1] 1.01 | Bacteroides uniformis 1.01 | [2] 1.08 | Clostridium difficile 1.02 | Collinsella aerofaciens 0.981

CN(C)C(=O)SCCCCOc1ccccc1
inactive: Akkermansia muciniphila 0.993 | Bacteroides caccae 0.957 | Bacteroides clarus 0.967 | Bacteroides dorei 0.99 | Bacteroides stercoris 0.915 | [1] 0.973 | Bacteroides uniformis 0.992 | [2] 0.984 | Clostridium difficile 0.983 | Collinsella aerofaciens 0.993

CCCCOC(=O)COc1ccc(Cl)cc1Cl
inactive: Akkermansia muciniphila 1.06 | Bacteroides caccae 0.975 | Bacteroides clarus 1.02 | Bacteroides dorei 0.996 | Bacteroides stercoris 1.09 | [1] 0.987 | Bacteroides uniformis 1.02 | [2] 0.965 | Clostridium difficile 0.999 | Collinsella aerofaciens 0.957

COC1CCC2(CC1)NC(=O)C(c1cc(C)ccc1C)=C2OC1OC(CO)C(O)C(O)C1O (stereo not given)
inactive: Akkermansia muciniphila 1.1 | Bacteroides caccae 0.946 | Bacteroides clarus 1.02 | Bacteroides dorei 0.993 | Bacteroides stercoris 1.21 | [1] 0.984 | Bacteroides uniformis 1.02 | [2] 1 | Clostridium difficile 1.02 | Collinsella aerofaciens 1.01

C[C@@]1(c2ccccc2)NC(=O)N(Nc2ccccc2)C1=O
inactive: Akkermansia muciniphila 0.931 | Bacteroides caccae 1.04 | Bacteroides clarus 0.973 | Bacteroides dorei 1 | Bacteroides stercoris 0.965 | [1] 0.992 | Bacteroides uniformis 1.01 | [2] 0.96 | Clostridium difficile 1 | Collinsella aerofaciens 1.02

CCNc1nc(N)[nH]c(=O)n1
inactive: Akkermansia muciniphila 1.01 | Bacteroides caccae 1.01 | Bacteroides clarus 0.998 | Bacteroides dorei 1.01 | Bacteroides stercoris 1.03 | [1] 0.998 | Bacteroides uniformis 1.02 | [2] 0.986 | Clostridium difficile 0.999 | Collinsella aerofaciens 1.04

Cc1cc(C)cc(O)c1
inactive: Akkermansia muciniphila 0.865 | Bacteroides caccae 1.04 | Bacteroides clarus 0.983 | Bacteroides dorei 1.01 | Bacteroides stercoris 1 | [1] 1.01 | Bacteroides uniformis 1 | [2] 0.906 | Clostridium difficile 1.03 | Collinsella aerofaciens 1.02

CCCCOCCOC(=O)COc1ccc(Cl)cc1Cl
inactive: Akkermansia muciniphila 1.09 | Bacteroides caccae 0.966 | Bacteroides clarus 0.991 | Bacteroides dorei 0.867 | Bacteroides stercoris 0.952 | [1] 0.98 | Bacteroides uniformis 0.93 | [2] 0.984 | Clostridium difficile 0.993 | Collinsella aerofaciens 0.96

C/C=C/C(=O)Oc1c(C(C)CCCCCC)cc([N+](=O)[O-])cc1[N+](=O)[O-] (mixture of isomers)
inactive: Akkermansia muciniphila 1
active: Bacteroides caccae 0.285 | Bacteroides clarus 0.0314 | Bacteroides dorei 0.0151 | Bacteroides stercoris 0.0105 | [1] 0.569 | Bacteroides uniformis 0.448 | [2] 0.289 | Clostridium difficile 0.0443 | Collinsella aerofaciens 0.789

COc1ccc(Oc2ccc(NC(=O)N(C)C)cc2)cc1
inactive: Akkermansia muciniphila 0.887 | Bacteroides caccae 1 | Bacteroides clarus 0.958 | Bacteroides dorei 0.98 | Bacteroides stercoris 0.951 | [1] 0.982 | Bacteroides uniformis 0.948 | [2] 0.957 | Clostridium difficile 0.99 | Collinsella aerofaciens 1

CC1(C)C(C(=O)OC(C#N)c2cccc(Oc3ccccc3)c2)C1C(Br)C(Br)(Br)Br (stereo not given)
inactive: Akkermansia muciniphila 0.951 | Bacteroides caccae 0.934 | Bacteroides clarus 1.04 | Bacteroides dorei 0.995 | Bacteroides stercoris 1.2 | [1] 1 | Bacteroides uniformis 0.943 | [2] 1.03 | Clostridium difficile 1.03 | Collinsella aerofaciens 0.939
